Screening results deposited in PubChem by Sanford-Burnham Center for Chemical Genomics.
Shown are actives, neighbours in structure and some others; about 2.6% of the full set was active somewhere.
PABP1 MLLE inh = inhibitors of microRNA-mediated deadenylation, human PABP1 MLLE binding; 360,000 tested, 0.36% active; inhibition, % at 20 µM; AID 588489; GST-MLLE / FITC-PAM2 fluorescence polarization; P11940; in the data active means inhibition above about 35%, passing the limit was not always enough;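 further: plate controls were DMSO wells with GST-MLLE for no effect and wells lacking GST-MLLE protein for full effect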
PABP polyA inh = PABP-poly(A) binding inhibition; calls only at 35 µM; 290,000 tested, 1% active; PABP-poly(A) RNA binding, fluorescence polarization;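 further: calls also rest on retests at 20 µM and on dose response follow-up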
APOBEC3A inh = human APOBEC3A DNA deaminase inhibition; P31941; recombinant A3A, FAM/TAMRA ssDNA deamination fluorescence; inhibition, % at 20 µM; 330,000 tested, 0.41% active;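 active means at least 40% inhibition at 20 µM here, with at most 30% in a related deaminase screen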;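 further: plate controls were A3A with DMSO for no effect and wells lacking A3A enzyme for full effect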
Target sequence (P31941 whole entry, looked up): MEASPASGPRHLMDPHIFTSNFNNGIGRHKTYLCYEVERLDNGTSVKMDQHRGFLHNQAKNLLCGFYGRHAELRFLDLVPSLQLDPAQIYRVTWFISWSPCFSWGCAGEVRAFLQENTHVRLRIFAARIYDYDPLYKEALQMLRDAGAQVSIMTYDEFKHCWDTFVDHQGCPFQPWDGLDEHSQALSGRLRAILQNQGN
eIF4H FP inh = inhibitors of RNA binding by human eIF4H; Q15056; eIF4H fluorescence polarization binding assay; inhibition, % at 35 µM; 290,000 tested, 0.94% active; AID 2012;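 further: calls also rest on retests at 20 µM and on dose response follow-up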
PHOSPHO1 block = blocks human PHOSPHO1 phosphatase activity | Q8TCT1 | recombinant PHOSPHO1, absorbance phosphatase assay | inhibition, % at 13.3 µM | 290,000 tested, 1.1% active | AID 1565; in the data active means inhibition above about 60%
A3G deaminase = inhibitors of human APOBEC3G DNA deaminase. inhibition, % at 20 µM. AID 493012. recombinant A3G, ssDNA deamination FAM/TAMRA fluorescence. Q9HC16. 330,000 tested, 0.28% active;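 active means inhibition of at least 40% at 20 µM, with no more than 30% in the related APOBEC3A deaminase screen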;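 further: plate controls were DMSO wells with A3G for no effect and wells lacking A3G enzyme for full effect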
* hit, by the source's call. Unless noted, how the calls were made is not given here.

How did COc1ccccc1N1CCN(C(=O)[C@H](C)NS(=O)(=O)c2ccc3c(c2)OCCCO3)CC1 do in these assays?
PABP1 MLLE inh: 41.0*

Results for Cc1cc(C)n2nc(C(=O)Nc3ccc(S(=O)(=O)N4CCCC4)cc3)nc2n1 ?
PABP1 MLLE inh: -0.5; PABP polyA inh: inactive; APOBEC3A inh: 0.5; eIF4H FP inh: -11.0; PHOSPHO1 block: 28.5; A3G deaminase: -1.6

What do the screens show for `Cc1ccc(C(=O)N/C(=C\c2cn(C)c3ccccc23)C(=O)NCCCN2CCOCC2)cc1`?
PABP1 MLLE inh: -12.0; PABP polyA inh: inactive; APOBEC3A inh: -6.1; eIF4H FP inh: -5.3; PHOSPHO1 block: -30.1; A3G deaminase: -7.5

How did C=CCn1c(O)c(CN2CCN(Cc3ccccc3)CC2)c(C)c(C#N)c1=O do in these assays?
PABP1 MLLE inh: 63.7; PABP polyA inh: inactive; APOBEC3A inh: -16.2; eIF4H FP inh: 126.5*; PHOSPHO1 block: 7.1; A3G deaminase: -4.6

How did COc1cc(C2CC(=O)N3CN(Cc4ccco4)CSC3=C2C#N)ccc1OCc1ccccc1 (stereo unspecified) do in these assays?
PABP1 MLLE inh: -32.6; PABP polyA inh: inactive; APOBEC3A inh: -1.7; eIF4H FP inh: 23.2; PHOSPHO1 block: 41.3; A3G deaminase: 2.8

How did S=c1[nH]c(-c2ccccc2)cn1/N=C/c1ccc(Br)cc1 do in these assays?
PABP1 MLLE inh: 19.5; PABP polyA inh: inactive; APOBEC3A inh: -2.1; eIF4H FP inh: 0.2; PHOSPHO1 block: -62.3; A3G deaminase: -7.1

What do the screens show for `Cc1ccnc2nc(C(=O)OCC(=O)N(CC(C)C)C3CCS(=O)(=O)C3)nn12` (stereo unspecified)?
PABP1 MLLE inh: 1.2; APOBEC3A inh: -1.2; A3G deaminase: -4.1

What do the screens show for `COc1ccc(-c2csc(NC(=S)NC(=O)/C=C/c3ccco3)n2)cc1OC`?
PABP1 MLLE inh: 24.7; PABP polyA inh: active; eIF4H FP inh: 88.7*; PHOSPHO1 block: -10.5

What do the screens show for `Cc1cc(/C=N/NC(=O)COc2cccc3cccnc23)c(C)n1-c1ccc(O)cc1`?
PABP1 MLLE inh: 7.4; PABP polyA inh: active; APOBEC3A inh: 5.7; eIF4H FP inh: 59.8; PHOSPHO1 block: -13.8; A3G deaminase: 0.4

What do the screens show for `CC(=O)c1ccccc1C(=O)N1CCC(n2nccc2NC(=O)C2CC2)CC1`?
PABP1 MLLE inh: -10.1; PABP polyA inh: inactive; APOBEC3A inh: -3.8; eIF4H FP inh: -9.3; PHOSPHO1 block: 65.8*; A3G deaminase: -3.0

What do the screens show for `CCOc1ccc(NC(=S)NC(=O)/C=C/c2ccc(C)cc2)c([N+](=O)[O-])c1`?
PABP1 MLLE inh: 2.1; PABP polyA inh: inactive; APOBEC3A inh: -0.4; eIF4H FP inh: -4.8; PHOSPHO1 block: -0.1; A3G deaminase: -2.9

What do the screens show for `COc1ccc(OC)c(N/C(C)=C/C(=O)c2ccncc2)c1`?
PABP1 MLLE inh: -4.0; PABP polyA inh: active; APOBEC3A inh: -3.2; eIF4H FP inh: inconclusive; PHOSPHO1 block: 18.5; A3G deaminase: 0.6

Results for C[C@@H]1COC(=O)[C@H](Cc2ccc(F)cc2)CC/C=C\C[C@@H](CC(=O)NCCO)C(=O)N1 ?
PABP1 MLLE inh: -38.6; APOBEC3A inh: 3.4; A3G deaminase: 5.6

What do the screens show for `CC(C)(C)NC(=O)CCN(/N=C/c1ccccc1O)C1=NS(=O)(=O)c2ccccc21`?
PABP1 MLLE inh: 6.8; PABP polyA inh: inactive; APOBEC3A inh: -5.3; eIF4H FP inh: 8.7; PHOSPHO1 block: 28.0; A3G deaminase: -10.3

What do the screens show for `CC1=C(C(=O)Nc2cccnc2)C(c2cccnc2)n2nc(-c3cccs3)nc2N1` (stereo unspecified)?
PABP1 MLLE inh: -9.5; PABP polyA inh: inactive; APOBEC3A inh: -6.7; eIF4H FP inh: -5.4; PHOSPHO1 block: 62.3*; A3G deaminase: -7.5

Results for Cc1cc(C)n2nc(C(=O)Nc3ccc4c(c3)CCC4)nc2n1 ?
PABP1 MLLE inh: -16.0; PABP polyA inh: inactive; APOBEC3A inh: -5.1; eIF4H FP inh: 2.1*; PHOSPHO1 block: 0.6; A3G deaminase: -5.3

How did c1ccc2c(c1)Nc1cc3ccccc3cc1O2 do in these assays?
PABP1 MLLE inh: 1.4

Results for CC1CCCN(CCCNC(=O)c2ccc3c(c2)N(Cc2ccccc2F)C(=O)c2ccccc2S3(=O)=O)C1 (stereo unspecified) ?
PABP1 MLLE inh: -19.9; PABP polyA inh: inactive; APOBEC3A inh: -3.9; eIF4H FP inh: 13.6; PHOSPHO1 block: 1.0; A3G deaminase: -7.8

Results for CC(C)(CCC(=S)N1CCOCC1)C1CCCCC1 ?
PABP1 MLLE inh: 42.4*; PABP polyA inh: inactive; APOBEC3A inh: -4.1; eIF4H FP inh: -1.5; PHOSPHO1 block: -101.0; A3G deaminase: 12.5

How did COc1ccccc1N1CCN(C(=O)/C=C/c2c(Cl)nc3ccccn23)CC1 do in these assays?
PABP1 MLLE inh: -3.6; PABP polyA inh: inactive; APOBEC3A inh: 0.9; eIF4H FP inh: 1.1; PHOSPHO1 block: 37.9; A3G deaminase: -3.0

What do the screens show for `O=c1[nH]c2cc3c(cc2cc1CN(Cc1cccs1)Cc1nnnn1Cc1ccco1)OCCO3`?
PABP1 MLLE inh: 26.1; PABP polyA inh: active; APOBEC3A inh: 28.4; eIF4H FP inh: 38.3*; PHOSPHO1 block: 12.7; A3G deaminase: 29.1

What do the screens show for `Cc1c(NC(=S)NC(=O)c2ccc(COc3ccccc3)cc2)cccc1C(=O)O`?
PABP1 MLLE inh: 39.4*; PABP polyA inh: inactive; APOBEC3A inh: -3.1; eIF4H FP inh: 7.8; PHOSPHO1 block: 43.1; A3G deaminase: -5.7

How did Cc1snc(SCC(=O)c2ccc(Cl)cc2)c1C#N do in these assays?
PABP1 MLLE inh: 27.3; PABP polyA inh: inactive; APOBEC3A inh: -9.7; eIF4H FP inh: -0.5; PHOSPHO1 block: 83.9*; A3G deaminase: -10.2

How did O=[N+]([O-])c1ccc(/C=N/N=C/c2ccc([N+](=O)[O-])o2)o1 do in these assays?
PABP1 MLLE inh: -11.1; PABP polyA inh: inactive; eIF4H FP inh: 11.7; PHOSPHO1 block: 8.4

What do the screens show for `O=C(Nc1nc(=O)c2ccccc2s1)c1ccc(F)cc1`?
PABP1 MLLE inh: 38.2*; PABP polyA inh: inactive; APOBEC3A inh: -2.1; eIF4H FP inh: -2.7; PHOSPHO1 block: 2.0; A3G deaminase: 1.5

Results for CC(C)CCN1CCN(Cc2ccon2)CC1CCO (stereo unspecified) ?
PABP1 MLLE inh: -13.0; PABP polyA inh: inactive; APOBEC3A inh: -0.9; eIF4H FP inh: 5.4; PHOSPHO1 block: 35.4; A3G deaminase: -5.3

How did CSc1nc(N2CCOCC2)c2c(c1C#N)CC(C)(C)OC2 do in these assays?
PABP1 MLLE inh: -4.9; PABP polyA inh: inactive; APOBEC3A inh: 0.9; eIF4H FP inh: 14.1; PHOSPHO1 block: 12.1; A3G deaminase: -3.0

What do the screens show for `O=C(NCC(=O)N(c1ccc(F)cc1)C(C(=O)NC1CCCC1)c1cccnc1)c1cccs1` (stereo unspecified)?
PABP1 MLLE inh: -5.7; PABP polyA inh: inactive; APOBEC3A inh: -2.2; eIF4H FP inh: 7.5; PHOSPHO1 block: 45.4; A3G deaminase: -3.3

Results for O=C(CNS(=O)(=O)c1ccc(F)cc1)N1CCCC1 ?
PABP1 MLLE inh: 4.0; APOBEC3A inh: -0.7; A3G deaminase: -4.8
